HT1080-NT tox = kills 2HG-producing HT-1080-NT fibrosarcoma cells. 360,000 tested, 1.6% active. AID 686970. Potency, µM (doses to about 46.1 µM), inactives show at the top dose activity, negative = less viability, actives largely listed as cytotoxic. HT-1080-NT fibrosarcoma viability, CellTiter-Glo ATP luminescence, 48 h;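 further: NT is the 2HG producing partner of a matched IDH1 knockdown line; potency means the concentration at half of the fitted maximal effect; 0% = DMSO-treated cells and -100% = media-only wells without cells; nearly all actives have a fitted effect of over 55% in size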
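Toxicity toward the 2HG-producing NT line was scored as %Activity, normalised to DMSO and no-cell wells, from CellTiter-Glo luminescence after 48 hours' treatment.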
TDP1 cell noCPT = qHTS for Inhibitors of human tyrosyl-DNA phosphodiesterase 1 (TDP1): qHTS in cells in absence of CPT; DT40 Tdp1-/- hTDP1 cells, no CPT, ATP luminescence, 48 h; Potency, µM (highest dose often 46.2 µM), without a hit: at the highest dose activity change, negative = growth inhibition, most hits filed as inhibitors; 420,000 tested, 15% active; further: potency means the concentration at half of the fitted maximal effect; nearly all actives have a fitted effect of over 55% in size
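Stably hTDP1-transfected Tdp1-null chicken DT40 cells were treated with library compounds minus camptothecin and grown for at least 48 hr at 37 °C, after which cellular ATP was quantified by luminescence.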
TDP1 cell CPT = growth inhibition of DT40 Tdp1-/-;hTDP1 cells with camptothecin (screen for TDP1 inhibitors); chicken DT40 Tdp1-/-;hTDP1 cells + 20 nM CPT, ATP luminescence, 48 h; Potency, µM (top dose mostly 46.2 µM), inactives show at the top dose activity change, negative = growth inhibition, hits mostly inhibitors; 420,000 tested, 12% active; further: potency means the concentration at half of the fitted maximal effect; nearly all actives have a fitted effect of over 55% in size
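Chicken DT40 Tdp1-/- cells complemented with human TDP1, 400 cells/well, exposed to compounds plus 20 nM camptothecin for at least 48 h at 37 C; viability read as ATP content by CellTiter-Glo luminescence.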
IL1B secr inh = inflammasome signaling inhibition, IL-1 beta readout. 360,000 tested, 4.7% active. THP-1 LPS/ATP IL-1B secretion, AlphaLISA, 16 h; hits give low values. activity change, % at 57.5 µM; in the data active means activity change below about -50%; inconclusive means mostly about -30% to -49%
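Secreted IL-1B measured by AlphaLISA bead assay after 16 h compound exposure of THP-1 cells; compounds (final up to 57.5 uM) added 1 h before LPS (250 ng/mL) and ATP (1.25 mM) stimulation; lower signal means less secretion.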
HT1080 IDH1KD tx = HT-1080 IDH1 knockdown cell toxicity (counter line); HT-1080 IDH1 knockdown viability, ATP luminescence, 48 h; Potency, µM (top dose mostly 46.1 µM), for the others: at the highest dose activity, negative = toxicity, hits mostly cytotoxic; 360,000 tested, 2% active; AID 686971;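 further: potency means the concentration at half of the fitted maximal effect; 0% = DMSO wells and -100% = cell-free medium wells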
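Viability of IDH1-knockdown HT-1080 fibrosarcoma cells was assessed by CellTiter-Glo after 48 h at 37 °C with titrated compound; concentration-effect curves were classified by fit quality and response size.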
Active calls of the source: *; i = inactive; u = inconclusive; x = no result given. Most compounds without a hit are left out; they make up all but 19% or so of the library. Unless noted, the call rests on the fitted dose curve; in most records, active means well fitted curve in the direction sought with a large enough effect; inconclusive means small, poorly fitted or top-dose-only effect, or another doubt; inactive means no such curve, though single readings can be large; an effect the other way counts as inactive or inconclusive. Unless noted, on the % scale 0 is the no-effect control and ±100 the full control effect.

SMILES	HT1080-NT tox	TDP1 cell noCPT	TDP1 cell CPT	IL1B secr inh	HT1080 IDH1KD tx
COc1ccccc1C(=O)NCCC(=O)N1CCCC(C)C1 (centres undefined)	6%	15%	-4%	13	6%
NC/C=C\C(=O)O	x	0%	-1%	x	x
CC(CCc1ccccc1)NC(=O)C1CCN(S(=O)(=O)N2CCOCC2)CC1 (centres undefined)	11%	u	-1%	-21	25%
COc1cccc(Nc2ncccc2C(=O)Nc2ccccc2)c1	17%	3%	-27%	u	14%
CCN1/C(=C/c2ccc3cc(C)ccc3[n+]2CC)Sc2ccc3sccc3c21	u	0.58µM*	0.92µM*	33	0.92µM*
CC1(C)Cc2c(c(N3CCOCC3)nc3sc4c(NCCN5CCOCC5)nnnc4c23)CS1	4%	12µM*	u	-17	5%
CCCOc1ccc(C(=O)NCC2OCCc3ccccc32)cc1OC (centres undefined)	10%	u	0%	-17	-1%
COc1cc(C(=O)N/N=C/c2sc(=O)n(-c3ccccc3)c2Cl)cc(OC)c1OC	0%	u	u	-71*	11%
O=C(NCCCCc1ccccc1)c1ccc(F)cc1	-1%	-22%	-45%	-15	-7%
CC12CCC(=O)N1C(C(=O)Nc1nc3ccc(F)cc3s1)CS2 (centres undefined)	0%	10µM*	-15%	-10	2%
CC(=O)Nc1sc(C)c(C)c1C(=O)Nc1ccc(C)cc1	7%	-19%	-1%	38	15%
COc1cc(C2SCC(=O)N2CCc2ccc(OC)c(OC)c2)ccc1O (centres undefined)	3%	-8%	4%	61	14%
COc1ccc(NC(=O)CCCc2nnc3n(C)c(=O)c4sccc4n23)cc1	8%	-7%	-1%	8	9%
Nc1ncnc2c1ncn2C1O[C@H](CO)[C@@H](O)[C@@H]1O (some centres undefined)	-2%	0.21µM*	0.46µM*	16	0%
COc1ccc(-n2c(N)c(C(=O)Nc3c(C)n(C)n(-c4ccccc4)c3=O)c3nc4ccccc4nc32)cc1	-2%	u	-23%	-6	9%
CCCCCSc1nnc2c(n1)OC(c1cccn1C)N(C(C)=O)c1ccccc1-2 (centres undefined)	5%	-15%	-16%	-74*	0%
Cc1ccc(N(C(=O)c2snc(C(N)=O)c2N)C(C(=O)NCC2CCCO2)c2ccc(C)o2)c(C)c1 (centres undefined)	0%	16µM*	18µM*	u	-25%
Cc1c(C(=O)N2CCCCC2)c(S(=O)(=O)N2CCc3ccccc32)c(C)n1C	18%	11%	-14%	18	0%
CCN1CCN(c2nc(S(=O)(=O)c3ccc(C)cc3)c(Cl)s2)CC1	-3%	u	-24%	-24	u
C[C@H](CO)N1C[C@H](C)[C@H](CN(C)C(=O)c2ccccc2)Oc2cc(Br)ccc2S1(=O)=O	17%	3%	5%	11	10%
COc1cccc(NC(=O)C2CCN(S(=O)(=O)c3ccc4c(c3)NC(=O)C(C)S4)CC2)c1 (centres undefined)	-26%	21µM*	21µM*	26	-17%
CCOC(=O)c1ccc(S(=O)(=O)N2CCC(C(=O)N3CCN(c4ccccc4OC)CC3)CC2)cc1	u	-80%	u	-85*	u
COc1cc(C(=O)Oc2ccc3ccc(O)cc3c2)cc(OC)c1OC	-11%	u	-13%	34	1%
CC(C)OC(=O)c1cccc(C(=O)Oc2ccccc2)n1	3%	6%	1%	30	3%
O=C(CCSCCc1ccccn1)Nc1ccc(Br)cn1	0%	-17%	-2%	0	12%
Cc1ccc(S(=O)(=O)Nc2ccccc2C(O)c2ccccc2)cc1 (centres undefined)	-6%	18µM*	u	-7	-4%
CN(C)c1ncc2ncc(=O)n(CCc3ccccc3)c2n1	x	26µM*	21µM*	x	x

Source: PubChem BioAssay
